Potency data for 27 compounds are collected here from PubChem BioAssay (NCATS).

Results filed as inconclusive are left out. A call without a number means that no potency is given here. The source made the active and inactive calls. Unless noted, calls come from the whole dose curve; as a rule, active = well fitted curve in the direction sought with a large enough effect; inconclusive = small, poorly fitted or top-dose-only effect, or another doubt; inactive = no such curve, though single readings can be large; an effect the other way counts as inactive or inconclusive.

Chain of Luciferin 4-monooxygenase (Photinus pyralis) (P08659 whole entry, looked up): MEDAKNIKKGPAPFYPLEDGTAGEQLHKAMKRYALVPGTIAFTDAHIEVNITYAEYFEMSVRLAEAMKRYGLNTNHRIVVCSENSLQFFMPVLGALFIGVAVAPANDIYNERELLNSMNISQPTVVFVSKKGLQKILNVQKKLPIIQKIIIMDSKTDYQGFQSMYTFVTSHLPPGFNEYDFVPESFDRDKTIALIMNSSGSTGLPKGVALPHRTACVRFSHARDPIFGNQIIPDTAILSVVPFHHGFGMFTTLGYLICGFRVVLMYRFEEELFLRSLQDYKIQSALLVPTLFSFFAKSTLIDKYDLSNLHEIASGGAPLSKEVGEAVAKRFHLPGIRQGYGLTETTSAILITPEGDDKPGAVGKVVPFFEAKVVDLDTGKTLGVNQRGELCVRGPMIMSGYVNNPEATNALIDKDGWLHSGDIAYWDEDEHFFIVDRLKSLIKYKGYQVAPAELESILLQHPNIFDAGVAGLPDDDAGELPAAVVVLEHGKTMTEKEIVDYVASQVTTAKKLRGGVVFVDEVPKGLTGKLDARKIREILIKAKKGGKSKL

The first experiment addresses Luciferin 4-monooxygenase (Photinus pyralis) (UniProt P08659). The experiment is described as follows: Biochemical firefly luciferase enzyme assay for NPC (AID 624030).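 Note: purified P. pyralis luciferase at 10 nM with luciferin and ATP substrate; nearly all actives have a fitted effect of over 70% in size.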 The conditions noted are these: purified P. pyralis luciferase, luminescence, 5 min; series mostly up to 58.6 µM. Summed up:
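Counter-screen for direct inhibition of the luciferase enzyme by approved-drug library compounds, run at 10 nM enzyme in 50 mM Tris acetate (final). Luminescence was read within 5 min of enzyme-buffer addition and normalized to PTC124 versus DMSO (0%).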
For `CC(CC(C#N)(c1ccccc1)c1ccccc1)N(C)C` (stereo unspecified), the Potency entry was “inactive”.

With `CNC(C)Cc1ccccc1OC` (stereo unspecified), the Potency entry was “inactive”.

On to `OC(c1ccccc1)(c1ccccc1)C1CCNCC1`, for which the Potency entry is “inactive”.

As for `NC1(c2ccccc2)CCCCC1`, the Potency result is “inactive”.

For the compound `Cc1ccc(O)cc1`, the Potency entry is “inactive”.

System in a further experiment: not listed separately
The experiment is described as follows: S16 Schwann cell viability assay (CellTiter-Glo assay) (AID 624031). Note: nearly all actives have a fitted effect of over 70% in size. Note: potency is the fitted concentration of half-maximal effect. As to conditions: S16 rat Schwann cells viability, 24 h; series mostly up to 57.5 µM. In a few lines: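 Parental S16 cells, 24 h compound, 37 °C. ATP-luminescence viability; DMSO = 0% activity, empty wells as reference; curves classified by fit quality and efficacy.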
Consider `Cc1c(Cl)c(=O)oc2cc(OP(=O)(OCCCl)OCCCl)ccc12`, for which the Potency entry was “inactive”.

Turning to `O=C1NCN(c2ccccc2)C12CCN(CCCC(c1ccc(F)cc1)c1ccc(F)cc1)CC2`, the Potency is 22.8 µM (active).

For the compound `CCC1(c2ccccc2)CCC(=O)NC1=O` (stereo unspecified), the Potency result is “inactive”.

Regarding `Clc1ccc(CO/N=C(\Cn2ccnc2)c2ccc(Cl)cc2Cl)c(Cl)c1`, the Potency entry is “inactive”.

On to `CC(Cc1ccccc1)NCc1ccccc1Cl` (stereo unspecified), for which the Potency result is “inactive”.

In the case of `CN1C(=O)[C@@H](NC(=O)c2cc3ccccc3[nH]2)N=C(c2ccccc2)c2ccccc21`, the Potency result was “inactive”.

With `OC(c1ccccc1)(c1ccccc1)C1CCNCC1`, the Potency entry was “inactive”.

System in a further experiment: not listed separately
The experiment is described as follows: S16 Schwann cell PMP22 intronic element firefly luciferase assay (AID 624032). Note: nearly all actives have a fitted effect of over 30% in size. Note: potency is the fitted concentration of half-maximal effect. The conditions noted are these: S16 rat Schwann cells, PMP22 element FLuc, 24 h; series mostly up to 57.5 µM. Summed up: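 Rat S16 Schwann cells stably carrying a PMP22 intronic element-driven Fluc reporter were seeded overnight, then exposed to compounds for 24 h at 37 °C. Luminescence was normalized to PTC124 (positive control) and DMSO (0% activity).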
Take `Cc1c(Cl)c(=O)oc2cc(OP(=O)(OCCCl)OCCCl)ccc12`: the Potency is 12.8 µM (active).

Turning to `NC(N)=NN=C(/C=C/c1ccc([N+](=O)[O-])o1)/C=C/c1ccc([N+](=O)[O-])o1`, the Potency was 7.21 µM (active).

`Clc1ccc2c(c1)CCc1cccnc1C2=C1CCNCC1`: the Potency was 28.7 µM (active).

For the compound `CCC1(c2ccccc2)CCC(=O)NC1=O` (stereo unspecified), the Potency result was “inactive”.

On to `CN1C[C@H](C(=O)N[C@]2(C)O[C@@]3(O)[C@@H]4CCCN4C(=O)[C@H](Cc4ccccc4)N3C2=O)C[C@@H]2c3cccc4[nH]cc(c34)C[C@H]21`, for which the Potency was 25.6 µM (active).

With `Clc1ccc(CO/N=C(\Cn2ccnc2)c2ccc(Cl)cc2Cl)c(Cl)c1`, the Potency is 32.2 µM (active).

Turning to `CC(Cc1ccccc1)NCc1ccccc1Cl` (stereo unspecified), the Potency result is “inactive”.

In the case of `O=c1cc(CO)occ1O`, the Potency was 16.1 µM (active).

In the case of `Cc1cccc(C)c1NC(=O)CN1CCCC1`, the Potency was 8.09 µM (active).

With `CC1CCc2cc(F)cc3c(=O)c(C(=O)O)cn1c23` (stereo unspecified), the Potency result is “inactive”.

For `O=C(Oc1cccc2cccnc12)c1ccccc1`, the Potency is 9.07 µM (active).

Regarding `O=C(O)c1ccc(OCCCOc2ccc(C(=O)O)cc2)cc1`, the Potency entry is “inactive”.

`CN(C)C(=S)SC(=S)N(C)C`: the Potency is 2.87 µM (active).

As to `C[C@]12Cc3nonc3C[C@@H]1CC[C@@H]1[C@@H]2CC[C@@]2(C)[C@H]1CC[C@]2(C)O`, the Potency is 14.4 µM (active).

`COc1cc(C(=S)N2CCOCC2)ccc1O`: the Potency is 5.1 µM (active).

In the case of `CN1CCc2cc(Cl)c(O)cc2[C@H]2c3ccccc3CC[C@@H]21`, the Potency result was “inactive”.

For the compound `CC(C)(C)C(=O)C(Oc1ccc(Cl)cc1)n1ccnc1` (stereo unspecified), the Potency was 2.03 µM (active).

Consider `NC(=O)NNc1ccccc1`, for which the Potency entry is “inactive”.

`CN1CCN(c2cc3c(nn2)Oc2ccccc2N3C)CC1`: the Potency result was “inactive”.

Regarding `CCCCCCCCCCCCOCCOCCOCCOCCOCCOCCOCCOCCOCCO`, the Potency is 18.1 µM (active).

As for `OC(c1ccccc1)(c1ccccc1)C1CCNCC1`, the Potency entry is “inactive”.

System in a further experiment: not listed separately
The experiment is described as follows: S16 Schwann cell PMP22 intronic element beta-lactamase assay (AID 624044; calls by dose curve; note: nearly all actives have a fitted effect of over 15% in size; note: potency is the fitted concentration of half-maximal effect). As to conditions: S16 rat Schwann cells, PMP22 element beta-lactamase FRET, 24 h; series mostly up to 38.3 µM. Summed up:
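Rat S16 Schwann cells with beta-Lac driven by a PMP22 intronic element, compound-treated 24 h at 37 °C. LiveBLAzer FRET B/G read: 460 nm normalized to potassium clavulanate vs DMSO; 535 nm FRET as viability; concentration-effect curves classified.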
As for `NC(N)=NN=C(/C=C/c1ccc([N+](=O)[O-])o1)/C=C/c1ccc([N+](=O)[O-])o1`, the Potency is 9.99 µM (active).

`Clc1ccc(CO/N=C(\Cn2ccnc2)c2ccc(Cl)cc2Cl)c(Cl)c1`: the Potency result was “inactive”.

As for `CC(Cc1ccccc1)NCc1ccccc1Cl` (stereo unspecified), the Potency entry was “inactive”.
